Key:
Test in all cases: PBM; 200 nM protein, PBS
Conditions in all cases: dsDNA, one strand shown
HOXA7 [1] = target: HOXA7 (Homo sapiens, UniProt P31268 116-202)
HOXA7 [2] = target: HOXA7 (Homo sapiens, UniProt P31268 116-202, W177C)
HOXC10 = HOXC10 (Homo sapiens, UniProt Q9NYD6 254-340)
NKX2-4 = target: T1, NKX2-4 (Homo sapiens, UniProt Q9H2Z4 175-261, T231S)
T1 sequence: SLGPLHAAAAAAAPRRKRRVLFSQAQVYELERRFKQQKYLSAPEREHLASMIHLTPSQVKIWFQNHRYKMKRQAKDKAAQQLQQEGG

Chain of HOXA7 (Homo sapiens, UniProt P31268 116-202) (P31268 116-202): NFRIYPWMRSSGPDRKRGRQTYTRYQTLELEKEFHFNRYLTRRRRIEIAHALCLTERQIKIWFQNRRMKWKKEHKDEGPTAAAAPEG
Chain of HOXA7 (Homo sapiens, UniProt P31268 116-202, W177C) (P31268 116-202 W177C): as the sequence (P31268 116-202) above, with W62C counted along it
Chain of HOXC10 (Q9NYD6 254-340): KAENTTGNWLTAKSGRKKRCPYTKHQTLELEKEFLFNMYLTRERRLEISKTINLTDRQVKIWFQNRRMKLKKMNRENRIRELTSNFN

**Q.** For AGCATGCT, which binding signal (HOXA7 [1]) is on record?
**A.** The binding signal was 8.54 upbm affinity estimate (log intensity, higher = more binding, comparable within an allelic series).

**Q.** And the binding signal (HOXA7 [2])?
**A.** Its binding signal is 8.54 upbm affinity estimate (log intensity, higher = more binding, comparable within an allelic series).

**Q.** Which binding signal (HOXA7 [1]) does the source give for GCTTTCGA here?
**A.** The binding signal was 8.45 upbm affinity estimate (log intensity, higher = more binding, comparable within an allelic series).

**Q.** And the binding signal (HOXA7 [2])?
**A.** Its binding signal is 8.45 upbm affinity estimate (log intensity, higher = more binding, comparable within an allelic series).

**Q.** How did the binding signal (HOXA7 [1]) turn out when CCATTTAA was run?
**A.** The binding signal was 10.5 upbm affinity estimate (log intensity, higher = more binding, comparable within an allelic series).

**Q.** What about the binding signal (HOXA7 [2]) of the same sequence?
**A.** The binding signal was 8.76 upbm affinity estimate (log intensity, higher = more binding, comparable within an allelic series).

**Q.** What does the source list for AGGCTGGA?
**A.** binding signal (HOXA7 [1]): 8.5 upbm affinity estimate (log intensity, higher = more binding, comparable within an allelic series); binding signal (HOXA7 [2]): 8.45 upbm affinity estimate (log intensity, higher = more binding, comparable within an allelic series)

**Q.** Which results are given for AGAATGAT?
**A.** binding signal (HOXA7 [1]): 9.52 upbm affinity estimate (log intensity, higher = more binding, comparable within an allelic series); binding signal (HOXA7 [2]): 8.8 upbm affinity estimate (log intensity, higher = more binding, comparable within an allelic series)

**Q.** Which results are given for ACCCCCCT?
**A.** binding signal (HOXA7 [1]): 8.3 upbm affinity estimate (log intensity, higher = more binding, comparable within an allelic series); binding signal (HOXA7 [2]): 8.32 upbm affinity estimate (log intensity, higher = more binding, comparable within an allelic series)

**Q.** AATTGTAA was tested. Which binding signal (HOXA7 [1]) did it give?
**A.** Its binding signal is 9.73 upbm affinity estimate (log intensity, higher = more binding, comparable within an allelic series).

**Q.** And the binding signal (HOXA7 [2])?
**A.** Its binding signal is 8.68 upbm affinity estimate (log intensity, higher = more binding, comparable within an allelic series).

**Q.** Which binding signal (HOXA7 [1]) does the source give for CCAGAGGA here?
**A.** Its binding signal is 8.4 upbm affinity estimate (log intensity, higher = more binding, comparable within an allelic series).

**Q.** And the binding signal (HOXA7 [2])?
**A.** The binding signal was 8.47 upbm affinity estimate (log intensity, higher = more binding, comparable within an allelic series).

**Q.** What does the source list for AAATGGGG?
**A.** binding signal (HOXA7 [1]): 9.82 upbm affinity estimate (log intensity, higher = more binding, comparable within an allelic series); binding signal (HOXA7 [2]): 8.64 upbm affinity estimate (log intensity, higher = more binding, comparable within an allelic series)

**Q.** With AAATTGCC as the sequence, how does the binding signal (HOXA7 [1]) read?
**A.** Its binding signal is 10.3 upbm affinity estimate (log intensity, higher = more binding, comparable within an allelic series).

**Q.** What about the binding signal (HOXA7 [2]) of the same sequence?
**A.** Its binding signal is 8.7 upbm affinity estimate (log intensity, higher = more binding, comparable within an allelic series).

**Q.** With AAGACGAG as the sequence, how does the binding signal (HOXA7 [1]) read?
**A.** The binding signal was 8.4 upbm affinity estimate (log intensity, higher = more binding, comparable within an allelic series).

**Q.** And the binding signal (HOXA7 [2])?
**A.** Its binding signal is 8.43 upbm affinity estimate (log intensity, higher = more binding, comparable within an allelic series).

**Q.** For CTATTATA, which binding signal (HOXA7 [1]) is on record?
**A.** Its binding signal is 10.7 upbm affinity estimate (log intensity, higher = more binding, comparable within an allelic series).

**Q.** What about the binding signal (HOXA7 [2]) of the same sequence?
**A.** The binding signal was 8.92 upbm affinity estimate (log intensity, higher = more binding, comparable within an allelic series).

**Q.** With CAATTGCG as the sequence, how does the binding signal (HOXA7 [1]) read?
**A.** The binding signal was 9.48 upbm affinity estimate (log intensity, higher = more binding, comparable within an allelic series).

**Q.** What about the binding signal (HOXA7 [2]) of the same sequence?
**A.** The binding signal was 8.54 upbm affinity estimate (log intensity, higher = more binding, comparable within an allelic series).

**Q.** What does the source list for GAAGGGAC?
**A.** binding signal (HOXA7 [1]): 8.46 upbm affinity estimate (log intensity, higher = more binding, comparable within an allelic series); binding signal (HOXA7 [2]): 8.39 upbm affinity estimate (log intensity, higher = more binding, comparable within an allelic series)

**Q.** For ATCATCTA, which binding signal (HOXA7 [1]) is on record?
**A.** The binding signal was 9.36 upbm affinity estimate (log intensity, higher = more binding, comparable within an allelic series).

**Q.** What about the binding signal (HOXA7 [2]) of the same sequence?
**A.** Its binding signal is 8.74 upbm affinity estimate (log intensity, higher = more binding, comparable within an allelic series).

**Q.** How did the binding signal (HOXA7 [1]) turn out when CCATAATC was run?
**A.** Its binding signal is 9.89 upbm affinity estimate (log intensity, higher = more binding, comparable within an allelic series).

**Q.** And the binding signal (HOXA7 [2])?
**A.** The binding signal was 8.75 upbm affinity estimate (log intensity, higher = more binding, comparable within an allelic series).

**Q.** How did the binding signal (HOXA7 [1]) turn out when CATTATGC was run?
**A.** Its binding signal is 10.3 upbm affinity estimate (log intensity, higher = more binding, comparable within an allelic series).

**Q.** What about the binding signal (HOXA7 [2]) of the same sequence?
**A.** The binding signal was 8.86 upbm affinity estimate (log intensity, higher = more binding, comparable within an allelic series).

**Q.** For CTCATTTA, which binding signal (HOXA7 [1]) is on record?
**A.** Its binding signal is 9.93 upbm affinity estimate (log intensity, higher = more binding, comparable within an allelic series).

**Q.** What about the binding signal (HOXA7 [2]) of the same sequence?
**A.** Its binding signal is 8.72 upbm affinity estimate (log intensity, higher = more binding, comparable within an allelic series).

**Q.** Which results are given for AGATAAAC?
**A.** binding signal (HOXA7 [1]): 9.31 upbm affinity estimate (log intensity, higher = more binding, comparable within an allelic series); binding signal (HOXA7 [2]): 8.79 upbm affinity estimate (log intensity, higher = more binding, comparable within an allelic series)

**Q.** For AGAGCCTG, which binding signal (HOXA7 [1]) is on record?
**A.** The binding signal was 8.58 upbm affinity estimate (log intensity, higher = more binding, comparable within an allelic series).

**Q.** What about the binding signal (HOXA7 [2]) of the same sequence?
**A.** The binding signal was 8.43 upbm affinity estimate (log intensity, higher = more binding, comparable within an allelic series).

**Q.** Which binding signal (HOXA7 [1]) does the source give for GCGGCTAC here?
**A.** Its binding signal is 8.37 upbm affinity estimate (log intensity, higher = more binding, comparable within an allelic series).

**Q.** And the binding signal (HOXA7 [2])?
**A.** Its binding signal is 8.37 upbm affinity estimate (log intensity, higher = more binding, comparable within an allelic series).

**Q.** How did the binding signal (HOXA7 [1]) turn out when GTCAGGCA was run?
**A.** The binding signal was 8.57 upbm affinity estimate (log intensity, higher = more binding, comparable within an allelic series).

**Q.** And the binding signal (HOXA7 [2])?
**A.** Its binding signal is 8.43 upbm affinity estimate (log intensity, higher = more binding, comparable within an allelic series).

**Q.** Which binding signal (HOXC10) does the source give for GACAGTAA here?
**A.** Its binding signal is 11 upbm affinity estimate (log intensity, higher = more binding, comparable within an allelic series).

**Q.** Which binding signal (HOXA7 [1]) does the source give for CCTGTGTC here?
**A.** The binding signal was 8.55 upbm affinity estimate (log intensity, higher = more binding, comparable within an allelic series).

**Q.** And the binding signal (HOXA7 [2])?
**A.** Its binding signal is 8.53 upbm affinity estimate (log intensity, higher = more binding, comparable within an allelic series).

**Q.** CGTGCAAG was tested. Which binding signal (HOXA7 [1]) did it give?
**A.** Its binding signal is 8.47 upbm affinity estimate (log intensity, higher = more binding, comparable within an allelic series).

**Q.** And the binding signal (HOXA7 [2])?
**A.** Its binding signal is 8.43 upbm affinity estimate (log intensity, higher = more binding, comparable within an allelic series).

**Q.** Which binding signal (HOXA7 [1]) does the source give for CCATTACA here?
**A.** Its binding signal is 10.6 upbm affinity estimate (log intensity, higher = more binding, comparable within an allelic series).

**Q.** What about the binding signal (HOXA7 [2]) of the same sequence?
**A.** Its binding signal is 8.97 upbm affinity estimate (log intensity, higher = more binding, comparable within an allelic series).

**Q.** How did the binding signal (NKX2-4) turn out when GTACTTTA was run?
**A.** Its binding signal is 12.8 upbm affinity estimate (log intensity, higher = more binding, comparable within an allelic series).

**Q.** Which results are given for ACTGAAGG?
**A.** binding signal (HOXA7 [1]): 8.48 upbm affinity estimate (log intensity, higher = more binding, comparable within an allelic series); binding signal (HOXA7 [2]): 8.52 upbm affinity estimate (log intensity, higher = more binding, comparable within an allelic series)

**Q.** ATAAGTAT was tested. Which binding signal (HOXA7 [1]) did it give?
**A.** Its binding signal is 9.57 upbm affinity estimate (log intensity, higher = more binding, comparable within an allelic series).

**Q.** What about the binding signal (HOXA7 [2]) of the same sequence?
**A.** Its binding signal is 8.76 upbm affinity estimate (log intensity, higher = more binding, comparable within an allelic series).

**Q.** AGATGTTA was tested. Which binding signal (HOXC10) did it give?
**A.** The binding signal was 10.8 upbm affinity estimate (log intensity, higher = more binding, comparable within an allelic series).

**Q.** For AGACGGGA, which binding signal (HOXA7 [1]) is on record?
**A.** Its binding signal is 8.62 upbm affinity estimate (log intensity, higher = more binding, comparable within an allelic series).

**Q.** And the binding signal (HOXA7 [2])?
**A.** The binding signal was 8.51 upbm affinity estimate (log intensity, higher = more binding, comparable within an allelic series).

— publication PMC11006913
